Source: PubChem (The Scripps Research Institute Molecular Screening Center)
SRC1 inh = inhibits human SRC1 coactivator; HEK293 GAL4-SRC1 luciferase reporter, luminescence; 360,000 tested, 0.12% active; inhibition, % at 3.6 µM; AID 588354; Q15788;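 active means inhibition above the campaign mean plus 3 SD, with each screening campaign given its own cutoff, cut at about 60% in these data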
LRH-1 inv ag = suppresses constitutive activity of human LRH-1; O00482; HEK293T StAR-luciferase reporter, LRH-1 transfected, 24 h; inhibition, % at 3.6 µM; 360,000 tested, 0.13% active;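 active means inhibition above the mean inhibition of all tested compounds plus 3 SD, cut at about 73% in these data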
NR2F2 inh = blocks human COUP-TFII nuclear receptor | P24468 | HEK293T NGFI-A luciferase reporter, luminescence | inhibition, % at 8.6 µM | 370,000 tested, 0.7% active | AID 686940;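 active means inhibition above a per-plate cutoff, mean inhibition of test wells between control levels plus 3 SD, cut at about 38% in these data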;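 further: cells cotransfected with COUP-TFII expression vector driving the NGFI-A reporter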
SRC3 inh = inhibitors of human steroid receptor coactivator 3 (SRC3); Q9Y6Q9; HEK293 GAL4-SRC3 luciferase reporter, luminescence; inhibition, % at 3.6 µM; 360,000 tested, 0.17% active;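 active means inhibition above a per-campaign cutoff, the mean of all compounds plus 3 SD, cut at about 60% in these data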;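 further: higher means less SRC3-driven luciferase light from the GAL4 reporter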
SRC2 inh = inhibits human steroid receptor coactivator 2 | HEK293 GAL4-SRC2 luciferase reporter, luminescence | Q15596 | inhibition, % at 9 µM | 370,000 tested, 0.17% active;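 active means inhibition above the mean inhibition of all tested compounds plus 3 SD, set per campaign, cut at about 52% in these data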
GalR3 antag = blocks the human galanin receptor 3. O60755. HEK293 GalR3-CNG cAMP membrane potential fluorescence; galR3 body fused to GalR1 C-terminus. inhibition, % at 3 µM. 360,000 tested, 0.44% active;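 active means inhibition above the screen-wide average plus 3 SD, cut at about 13% in these data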;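 further: forskolin and galanin both at EC90 stimulate the cells; cAMP rise reported by CNG channel membrane potential dye signal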
Numbers stand for hits. Only some compounds are listed: those with a hit (about 1.1% of all), similar ones and a draw of the others.

O=Cc1cn(Cc2cccc([N+](=O)[O-])c2)c2ccccc12 was read as SRC1 inh inactive, LRH-1 inv ag 81, NR2F2 inh inactive, SRC3 inh inactive, SRC2 inh inactive and GalR3 antag inactive.
`Cc1[nH]nc2ccc(-c3cncc(OC[C@@H](N)Cc4c[nH]c5ccccc45)c3)cc12` gave SRC1 inh 94, LRH-1 inv ag 99 and SRC3 inh 94.
N/C(=N/[N+](=O)[O-])N1CCN(C(=O)Oc2ccc([N+](=O)[O-])cc2)CC1 was read as SRC1 inh inactive, LRH-1 inv ag inactive, NR2F2 inh inactive, SRC3 inh inactive, SRC2 inh inactive and GalR3 antag inactive.
CCCc1nc2ccc(Br)cc2c(=O)n1-c1ccc([N+](=O)[O-])c(C(F)(F)F)c1 was read as SRC1 inh inactive, LRH-1 inv ag inactive, NR2F2 inh inactive, SRC3 inh 64, SRC2 inh inactive and GalR3 antag inactive.
c1ccc2c(c1)[IH]c1ccccc1-2 was read as SRC1 inh inactive, LRH-1 inv ag inactive, NR2F2 inh 59, SRC3 inh inactive, SRC2 inh inactive and GalR3 antag 86.
`O=c1[nH]c2ccccc2n1C1CCN(C(CCc2ccccc2)c2nnnn2C2CCCC2)CC1` (stereo unspecified) gave SRC1 inh inactive, LRH-1 inv ag inactive, NR2F2 inh inactive, SRC3 inh inactive, SRC2 inh inactive and GalR3 antag inactive.
Screening CC1C2Cc3ccc(O)cc3C1(C)CCN2CC1CC1 (stereo unspecified) returned NR2F2 inh inactive, SRC2 inh inactive and GalR3 antag inactive.
`CC(=O)[C@H]1CCC2C3CC[C@H]4C[C@@H](O)CC[C@]4(C)C3CC[C@@]21C` (stereo partly specified) gave SRC1 inh inactive, LRH-1 inv ag inactive, NR2F2 inh inactive, SRC3 inh inactive, SRC2 inh inactive and GalR3 antag inactive.
`Cc1cc(C(=O)OC(C)C(=O)Nc2ccccc2)c(C)n1C1CC1` (stereo unspecified) gave SRC1 inh inactive, LRH-1 inv ag inactive, NR2F2 inh inactive, SRC3 inh inactive, SRC2 inh inactive and GalR3 antag inactive.
`CCOC(=O)c1cccc(-[n+]2c(-c3ccccc3)cc(-c3ccccc3)cc2-c2ccccc2)c1` gave SRC1 inh inactive, LRH-1 inv ag inactive, NR2F2 inh inactive, SRC3 inh inactive, SRC2 inh inactive and GalR3 antag inactive.
`O=C1CN=C(c2ccc[nH]2)c2cc(Cl)ccc2N1` gave SRC1 inh inactive, LRH-1 inv ag inactive, NR2F2 inh inactive, SRC3 inh inactive, SRC2 inh 53 and GalR3 antag inactive.
Screening N=c1c2c(n(Cc3ccc(Cl)cc3Cl)c3c1CCC3)CCCC2 returned SRC1 inh inactive, LRH-1 inv ag 82 and SRC3 inh inactive.
Screening Cc1cccc(C)c1-n1nnnc1C(CCc1ccccc1)N1CCC(n2c(=O)[nH]c3ccccc32)CC1 (stereo unspecified) returned SRC1 inh inactive, LRH-1 inv ag inactive, NR2F2 inh inactive, SRC3 inh 84, SRC2 inh inactive and GalR3 antag inactive.
CC(=O)OC(C)(C)/C=C/C(=O)C(C)(O)C1C(O)CC2(C)C3CC=C4C(CC(O)C(=O)C4(C)C)C3(C)C(=O)CC12C (stereo unspecified) was read as SRC1 inh inactive, LRH-1 inv ag inactive, NR2F2 inh inactive, SRC3 inh inactive, SRC2 inh 62 and GalR3 antag inactive.
For CC(O)C1C=CC=CC(=O)OC2CC3OC4C5OC5(C)CCC4(COC(=O)C4OC4(C)C(O)CO1)C2(C)C31CO1 (stereo unspecified) the results were SRC1 inh 95, LRH-1 inv ag 99, NR2F2 inh 91, SRC3 inh 94, SRC2 inh 74 and GalR3 antag inactive.
O=C(C(=O)N1CCOCC1)c1cn(CCCOc2ccccc2)c2ccccc12 was read as SRC1 inh inactive, LRH-1 inv ag inactive, NR2F2 inh inactive, SRC3 inh inactive, SRC2 inh inactive and GalR3 antag inactive.
For COC1=C(C)C(=O)C2=C(C1=O)C(CO)N1C(C#N)C3CC4C(C1C2N1CCOC41)N3C (stereo unspecified) the results were SRC1 inh 76, LRH-1 inv ag inactive, NR2F2 inh inactive, SRC3 inh 83, SRC2 inh 56 and GalR3 antag inactive.
Screening CC1=CC2OC3CC4OC(=O)C=CC=CC(=O)OCCC(C)C(O)C(=O)OCC2(CC1O)C4(C)C31CO1 (stereo unspecified) returned SRC1 inh 94, LRH-1 inv ag 97 and SRC3 inh 93.
`Cc1cccc(Cn2cc(C=O)c3ccccc32)c1` gave SRC1 inh inactive, LRH-1 inv ag inactive, NR2F2 inh inactive, SRC3 inh inactive, SRC2 inh inactive and GalR3 antag inactive.
`CCN1/C(=C\C=C\C2=[N+](CC)c3ccccc3C2(C)C)C(C)(C)c2ccccc21` gave SRC1 inh 75, LRH-1 inv ag 91 and SRC3 inh 81.
